Assay outcomes from PubChem.
Shown is part of a subset that was picked to be rich in hits.
Pf Dd2 inh – inhibitors of Plasmodium falciparum Dd2 growth; Potency, µM (doses to about 28.9 µM), for inactives: top-dose activity, negative = inhibition, most hits filed as inhibitors; P. falciparum Dd2 growth, SYBR Green, 72 h; 4.3% of 120,000 active; active = well fitted inhibition curve with a large enough effect;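 note: plate controls were DMSO vehicle for no effect and reference drug for full effect; nearly all actives have a fitted effect of over 65% in size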
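Readout: SYBR Green fluorescence, 485 nm excitation, 535 nm emission, after ~16 h lysis at 37C. Before that, Dd2-infected red cells (2.5% hematocrit) grew 72 h with compound, 29 uM top final concentration.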
Starred values were filed as active, the others as inactive; i = inactive; [ ] = remark or other dose. Potency is the fitted concentration of half-maximal effect.

SMILES | Pf Dd2 inh
COc1ccc(-n2ncc(C(=O)N3CCN(c4cc(C)ccc4C)CC3)c2C2CCN(C(=O)OC(C)(C)C)CC2)cc1 | 25%
O=C(CCc1nc(-c2ccco2)no1)N[C@@H]1CCOC[C@H]1OCC1CCC1 | -12%
COC(=O)CNC(=O)c1cc(-c2ccc([S+](C)(=O)[O-])cc2)nc2c1cnn2C | 7%
CC(C)c1nc2c(c(-c3ccc(Cl)cc3)n1)CCN([S+](=O)([O-])c1ccccc1)CC2 | 11µM*
Cc1ccc2c(n1)N(C)[C@H](CO)CCN(Cc1ccccc1Cl)C2 | -25%[44.1 µM]
COc1ccccc1NC(=O)CSC1=Nc2ccccc2C2=NC(CCC(=O)NCCc3ccccc3)C(=O)N12 (stereo not given) | -22%
CCCSC1=NC2(CCN(C(=O)NC3CCCCC3)CC2)N=C1c1ccccc1 | i
CC(=O)N1CC2(Cc3ccccc31)CN(C(=O)Cc1ccc(F)cc1)C2 | i
O=C1Nc2ccccc2CC12CCCN(Cc1ccncc1)C2 (stereo not given) | -21%
C#CCN(C)C(=O)[C@@H]1CCCN1[C@@H](C(=O)NC)c1ccccc1F | 25%[44.1 µM]
CC1=C(C(=O)Nc2ccc(C)cc2C)C(c2ccc[nH]2)n2ncnc2N1 (stereo not given) | 29%
Cc1[nH]c2ccccc2c1SCCNC(=O)c1ccc(F)cc1 | -28%
Cc1cccc(C(=O)N2CCCCCNC(=O)[C@H]3C[C@H](C(=O)N4CCc5ccccc5C4)C[C@H]32)c1 | 8.9µM*
CC(=O)NCCNC(=O)[C@@H]1Cc2cn(Cc3cc(C)on3)c3cccc(c23)[C@H](CC(C)C)N1 | i
CCOc1ccc2c(n1)CCN(C(=O)Cc1ccc(F)cc1)C2 | -17%
O=C(NCCc1ccccc1)C1Cn2cccc2C(=O)N1Cc1ccccc1 (stereo not given) | -20%
Cc1cc(F)ccc1NC(=O)CN1C(=O)NC2(CCS(=O)(=O)CC2)C1=O | 11%
CC1(C)[C@H](Cc2cc(COc3ccccc3)on2)C[C@@H]1NC(=O)NCc1ccccc1 | -1%[44.1 µM]
COc1ccc(C(=O)N[C@@H]2CCC[C@@H]2C(=O)NCCCN2CCCc3ccccc32)cc1 | 11µM*
Cc1cc(C(F)(F)F)nc(CCNC(=O)c2ccc3ncccc3c2)n1 | -15%
CCOc1ccc(NC(=O)N2CC(C(=O)N(C)C)C3(CCOCC3)C2)cc1 (stereo not given) | -17%
C=CCOC(=O)C1=C(C)N=C2SC=C(CC(=O)N3CCCC3)N2C1c1ccccc1Cl (stereo not given) | -24%
CCCC(=O)Nc1ccc2c(c1)nc(CN1CCN(C(=O)OCC)CC1)n2C(C)C | -7%
O=C(NCCn1c(=O)c(=O)[nH]c2ccccc21)C1CC(=O)N(c2n[nH]c3ccccc23)C1 (stereo not given) | i
COc1ccc(OC)c(CNC(=O)CCC[C@H]2NC[C@@H]3C[C@H]2CN(Cc2ccccc2)C3)c1 | i
SMILES | Pf Dd2 inh
Cc1ccc(C)c(NC2=C(c3ccc(C(F)(F)F)cc3)C(=O)c3ccccc32)c1 | 1.4µM*
CCOC(=O)c1ccc(NC(=O)CC2Nc3ccccc3NC2=O)cc1 (stereo not given) | 13µM*
Cc1ncoc1C(=O)N1CCC(N2CC(OCC3CC3)C23CCOCC3)CC1 (stereo not given) | -7%
COC[C@@H]1CCCN1Cc1cn(Cc2ccccc2)nc1-c1cc2ccccc2o1 | i
CCOC(=O)c1c(C)oc2nc(C)nc(NCCc3ccc(C)cc3)c12 | -10%
CCN(CC)S(=O)(=O)c1ccc(OC)c(NC(=O)c2sc3ccccc3c2Cl)c1 | 29%
COc1ccc(N2C(=O)CSC23C(=O)N(Cc2ccc(C)cc2)c2ccccc23)cc1Cl (stereo not given) | -19%
Cc1noc(-c2ccc(C(C)(C)C)cc2)c1C(=O)NCc1cc(F)cc(F)c1 | 10µM*
O=C(CCC[C@@H]1[C@H]2CCCN3CCC[C@@H](CN1Cc1cccnc1)[C@@H]23)NCc1cccnc1 | 11%
Cc1ccc(CSc2nc3cccnc3n2Cc2ccc(C(=O)NCCc3ccccc3)cc2)cc1 | -13%
CC(=O)c1cc(CN2CCC(CO)(Cc3ccccc3Cl)CC2)cs1 | -11%
COc1ccccc1CC(=O)Nc1ccc2nc(N3CCC(C)CC3)cc(C)c2c1 | 3%
COc1ccc(C(=O)N[C@@H]2CCC[C@@H]2C(=O)Nc2cc(F)ccc2C)cn1 | 11%
CC(C)c1noc(-c2cn(C3CCN(C(=O)c4ccco4)CC3)nn2)n1 | i
COc1ccc(CN2CCC(N3CCCCCC3=O)CC2)cc1 | 13%[44.1 µM]
CN(C)C(=O)c1nc(-c2cccc(F)c2)c2cnccn12 | i
O=C1NC[C@@H](CCC(=O)N2CCC(O)CC2)N2C[C@@H](NCc3ccccc3)C[C@@H]12 | 6%[44.1 µM]
COc1cccc(N2CCN(C(=O)c3cnn(C(C)(C)C)c3C3CCN(C(=O)OC(C)(C)C)CC3)CC2)c1 | 13µM*
COc1ccc(-c2nn(-c3ccccc3)cc2CN2CCN(C)C(C)C2)c(F)c1 (stereo not given) | 11µM*
O=C(CCn1cncn1)N1CCC(c2[nH]ncc2-c2cccc(F)c2)CC1 | -4%
COCCNC(=O)[C@H]1C[C@H](Oc2ccccc2)CN1Cc1ccncc1 | 14%
Oc1ccccc1CN1CCNc2cnc(Nc3ccccc3)cc2C1 | i
Cc1ccc(-c2nc3sc(CCNC(=O)c4ccco4)c(C)n3n2)cc1 | i
